# Bioassay records: PubChem BioAssay, National Center for Advancing Translational Sciences (NCATS)
# IMPase inh = cell-permeable inhibitors of inositol monophosphatase (IMPase); P97697; 120,000 tested, under 10 active; CHO-M1 cells, IP1 accumulation, HTRF TR-FRET ratio; inhibition (IP1 accumulation), % at 46.1 µM; active means well fitted curve in the direction sought with a large enough effect in the signal ratio, not every such curve was filed as active; inconclusive means small, poorly fitted or top-dose-only effect, or a change in a side signal; inactive means no such curve, though single readings can be large or run the other way; the % refers to the signal ratio;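 further: cells stimulated with carbachol in lithium chloride buffer; higher means more IMPase inhibition seen as more IP1 and lower FRET ratio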
#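 CHO-M1, 2000 cells/well, cultured 16–30 h; cpd up to 46 uM; carbachol (50 uM solution, stimulation buffer w/ 50 mM LiCl, pH 7.4), 30 min 37C; IP-One TR-FRET, 10 min RT; Ex 320/Em 665, 620; Hill-fit AC50.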
# PNC inhibitor = perinucleolar compartment assembly inhibition; PC3M PTB-GFP, PNC prevalence imaging, 16 h; active compounds read low; activity change (PNC), negative = inhibition, % at 10 µM; actives 3.1% (n = 140,000);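 active means readout at or below -70, meaning at least 70% loss of cells showing the perinucleolar compartment, a nuclear body marking cancer cells; inconclusive means readout between -30 and a set limit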
#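 Compounds are pinned in duplicate onto adhered PC3M cells stably expressing GFP-tagged PTB and incubated 16 h at 37 C. Cells are then fixed, nuclei stained with Hoechst, and PNC-positive cells counted.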
# HTT aggregate = inhibitors of mutant huntingtin aggregate formation in PC12 cells | PC12 HttQ103-GFP aggregates, Acumen cytometry, 40 h | Potency, µM (highest dose often 46.1 µM), actives largely listed as inhibitors | actives 1.1% (n = 220,000) | AID 1688; further: nearly all actives have a fitted effect of over 60% in size
#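 Huntingtin Q103 exon 1–GFP aggregates in induced PC12 cells (100 nM tebufenozide) were quantified by cytometry from lysates, with compounds dosed in titration.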
# NPSR antagonist = neuropeptide S receptor (human) antagonism, cAMP; CHO-NPSR cells, cAMP TR-FRET, antagonist mode; Potency, µM (series often up to 38.3 µM), actives largely listed as inhibitors; actives 1% (n = 220,000); further: nearly all actives have a fitted effect of over 50% in size
# HTT cytoprotect = cytoprotection in Huntington HTT-Q103 PC12 cell model | PC12 HTT-Q103 induced, cytoprotection, ATP luminescence, 40 h | Potency, µM (top dose mostly 56.4 µM), hits mostly activators | actives 0.14% (n = 230,000); further: nearly all actives have a fitted effect of over 45% in size
#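 Cells were plated at 1500 per well in phenol red-free DMEM with 5% equine and 5% calf serum. Tebufenozide (100 nM final) and compounds were added, then ATPlite reagent, and luminescence was read.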
# ALOX12 inhib = inhibitors of human 12-lipoxygenase (ALOX12). P18054. purified 12-hLO, xylenol orange hydroperoxide absorbance. Potency, µM (series often up to 57.1 µM), usual class: inhibitors. actives 0.12% (n = 150,000); further: nearly all actives have a fitted effect of over 55% in size
# Target sequence (P18054 whole entry, looked up): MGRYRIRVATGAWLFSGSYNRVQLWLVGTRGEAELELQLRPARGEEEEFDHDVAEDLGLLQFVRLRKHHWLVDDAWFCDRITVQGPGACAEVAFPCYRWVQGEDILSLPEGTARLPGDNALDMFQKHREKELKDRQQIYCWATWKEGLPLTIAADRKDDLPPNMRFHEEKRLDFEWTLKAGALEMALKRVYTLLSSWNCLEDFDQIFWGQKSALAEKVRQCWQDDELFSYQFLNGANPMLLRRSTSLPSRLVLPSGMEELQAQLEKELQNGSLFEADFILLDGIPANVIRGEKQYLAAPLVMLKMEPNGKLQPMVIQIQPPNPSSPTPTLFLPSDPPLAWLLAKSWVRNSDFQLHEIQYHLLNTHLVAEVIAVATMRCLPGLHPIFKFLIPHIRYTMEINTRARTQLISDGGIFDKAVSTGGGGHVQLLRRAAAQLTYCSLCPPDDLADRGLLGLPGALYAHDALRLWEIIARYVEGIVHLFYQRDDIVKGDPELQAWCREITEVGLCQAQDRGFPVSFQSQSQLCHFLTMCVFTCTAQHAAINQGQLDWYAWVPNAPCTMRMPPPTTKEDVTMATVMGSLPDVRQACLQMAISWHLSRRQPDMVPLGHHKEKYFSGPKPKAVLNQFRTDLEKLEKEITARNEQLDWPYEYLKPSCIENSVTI
#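 150 nM 12hLO, 25 mM Hepes pH 7.0 + 0.01% Triton X-100; cpd preinc 15 min RT; 40 uM arachidonic acid, 30 min RT; Fe-XO 30 min; A573/A405 ratio as read-out.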
# Numbers stand for hits; 0 = inactive; ? = inconclusive; - = no result given; [ ] = dose if it differs, or a comment. Only some compounds are listed: those with a hit (about 3.3% of all), similar ones and a draw of the others. Unless noted, the call rests on the fitted dose curve; in most records, active means well fitted curve in the direction sought with a large enough effect; inconclusive means small, poorly fitted or top-dose-only effect, or another doubt; inactive means no such curve, though single readings can be large; an effect the other way counts as inactive or inconclusive.
SMILES,IMPase inh,PNC inhibitor,HTT aggregate,NPSR antagonist,HTT cytoprotect,ALOX12 inhib
Cc1ccc2nc(-c3ccc(Cl)cc3)cc(C(=O)OCC(=O)c3ccccc3)c2c1,0,-,-,-,-,-
O=C(NNC(=O)c1cccnc1SCc1cccc([N+](=O)[O-])c1)c1ccc(F)cc1,0,-87.3,?,0,0[10 µM],0
CCOC(=O)NC(NS(=O)(=O)c1ccccc1)(C(=O)OCC)C(F)(F)F (stereo not drawn),-,?,0,0,-,0
CC1=C(C(=O)c2ccccc2)C(c2cn(-c3ccccc3)nc2-c2ccc(Cl)cc2)NC(=S)N1 (stereo not drawn),0,0,0,0,0,15.8µM
CN(C)c1ncc2nc(-c3cc(F)cc(F)c3)c(=O)n(Cc3ccc(F)cc3)c2n1,-,-,-,-,0,-
CC(=O)c1c(N2CCOCC2)nc(=O)n(-c2ccccc2)c1C,0,-80.4,0,0,0,0
CCC(C)c1ccc(OCC(=O)Nc2cccc(-c3nc4ncccc4o3)c2)cc1 (stereo not drawn),0,-,-,-,-,-
N#Cc1nc(Cc2ccccc2)oc1NCc1ccccc1Cl,0,0,8.91µM,0,0,0
COc1cc([N+](=O)[O-])cc(/C=N/NC(=O)C(C)Nc2cccc3ccccc23)c1O (stereo not drawn),0,?,13µM,0,0[10 µM],0
COc1cccc(Nc2ncnc3ccccc23)c1,0,0,?,0,0,0
FC(F)(F)c1cnc(/C=C/Nc2ccccc2Cl)c(Cl)c1,0,0,0,0,0,0
N#Cc1cn(-c2ccccc2)nc1-c1ccc2c(c1)OCCO2,0,-100.0,0,?,0[0.074 µM],0
O=C(Nc1nnc(-c2ccc3c(c2)CCCC3)o1)c1ccccc1,?,0,?,0,0[10 µM],0
O=C(Nc1ccccc1)c1cc(Cl)nc2ccccc12,-,-100,?,0,0[10 µM],0
CC1CCCN(Cc2c(O)ccc3c(=O)c(Oc4ccccc4Cl)c(C(F)(F)F)oc23)C1 (stereo not drawn),0,-,-,-,-,-
COc1ccc(CNc2cc(-c3ccccc3C)ncn2)c(OC)c1,-,-,-,-,0,-
O=C(OCn1ncc(Br)c(Br)c1=O)c1ccc(F)cc1,?,0,4µM,2.5µM,0[10 µM],0
NS(=O)(=O)c1ccc(NC(=S)NCc2cccc(Cl)c2)cc1,0,0,0,0,0[10 µM],0
COc1ccccc1NC(=O)N1CCN(c2cccc(C(F)(F)F)c2)CC1,0,?,0,0,0,0
Cc1ccc(S(=O)(=O)NC(=O)Nc2ncc3c(n2)CC(c2ccco2)CC3=O)cc1 (stereo not drawn),0,-97.2,0,0,0[10 µM],0
CN(C)CCn1c(C(=O)Nc2ccccc2)cc2ccccc21,0,0,3.2µM,0,0,0
COc1cc2c(cc1OC)C(C1C(=O)CC(C)(C)CC1=O)N(C(=O)CCl)CC2 (stereo not drawn),-,-80.1,0,0,0[10 µM],0
COc1ccc(-n2c(C)c(C(C)=O)c3cc(O)ccc32)cc1,0,?,0.316µM,?,0[10 µM],0
COc1ccc(S(=O)(=O)CCC(=O)O)cc1,0,0,2.24µM,?,0,0
COc1c(C)cccc1C(=O)NC(=S)Nc1cccc2nsnc12,-,-,0[9.22 µM],7.94µM,0[10 µM],-
SMILES,IMPase inh,PNC inhibitor,HTT aggregate,NPSR antagonist,HTT cytoprotect,ALOX12 inhib
COC(=O)C1=C(C(=O)OC)[C@@H]2Nc3ccccc3[C@@]23C[C@@H](C(=O)OC)N(S(=O)(=O)c2ccc(C(F)(F)F)cc2)C3=N1,-,-,-,-,0[10 µM],0[11.4 µM]
CC1=NN2C(=N)/C(=C\c3cc(C)n(-c4cccc(C)c4)c3C)C(=O)N=C2S1,-,-,0[9.22 µM],12.6µM,0[10 µM],-
CN(NS(=O)(=O)c1ccc(Cl)cc1)c1nc(C(F)(F)F)nc2ccccc12,-,-,10µM,0,0,-
CC(=O)N1CCC2(CC1)NC(=O)N(c1ccccc1)N2,-,-,0,0,0,-
CC(C)CSc1nnc(-c2ccccc2)c(-c2ccccc2)n1,0,-,-,-,-,-
O=C(c1cc2nc(-c3ccc(F)cc3)cc(C(F)(F)F)n2n1)N1CCCCC1c1cccnc1 (stereo not drawn),-,-,8.9µM,0,0,-
O=C(CC(C(=O)O)c1ccc(Cl)cc1)c1ccccc1 (stereo not drawn),-,-,0,0,0,-
O=C(Cn1c(S(=O)(=O)Cc2ccccc2)nc2ccccc21)N1CCCCC1,0,?,0,0,0,0
Cc1[nH]c2ccccc2c1-c1cc(-c2cc(-c3c(C)[nH]c4ccccc34)nc(N)n2)nc(N)n1,-,-,-,-,0[10 µM],0[11.4 µM]
COCCOC(=O)c1c(C)oc2ccc(OC(=O)c3cccs3)cc12,0,-139,0,0,0,0
CCCN1CNC(=S)N(c2cc(C)ccc2C)C1,0,-100.0,0,0,0[10 µM],0
N#Cc1cccc(NC(=O)CSc2ccc3c4c(cccc24)C(=O)c2ccccc2-3)c1,0,?,7.9µM,0,0,0
Cc1c(/C=N\NC(=O)C2COc3ccccc3O2)c2ccccc2n1C (stereo not drawn),0,-111,?,?,0[10 µM],0
CCn1nc(C(=O)Nc2nc3ccccc3[nH]2)c2ccccc2c1=O,-,-89.0,0,0,0[10 µM],0
CCCN(CCC)S(=O)(=O)c1ccc(C(=O)Nc2nnc(-c3cccc(OC)c3)o2)cc1,-,?,10µM,0,-,0
COc1cccc(C(=O)Nn2c(C)nnc2-n2nc(C)cc2C)c1,0,-100.0,0,0,0[10 µM],0
OC(CNCC1CCCO1)Cn1c2ccc(Cl)cc2c2cc(Cl)ccc21 (stereo not drawn),0,0,0,?,0,0
CC(C)OC(=O)c1ccc(COC(=O)c2cccc(-c3nnc(-c4ccccc4)o3)c2)cc1,0,?,0,0,0[10 µM],0
CC(C)CCCC(C)N (stereo not drawn),-,-,0,-,0,-
O=C(Nc1cccc(Cl)c1)N1CCN(Cc2ccccc2)CC1,?,-96,0,0,0[10 µM],0
COc1ccc(-c2cc(=O)c3ccccc3n2C)cc1,0,0,0,0,0[10 µM],0
COC(=O)c1[nH]c(=O)c2ccccc2c1OCc1ccccc1,0,0,0,0,0,0
CC(C)(C)c1ccc(OCC(=O)Nc2c(C(=O)c3ccc(F)cc3)oc3ccccc23)cc1,0,-,-,-,-,-
CCn1c(C)nc2cc(S(N)(=O)=O)ccc21,-,-,0[9.22 µM],0,0[10 µM],-
CN1CCN(C(CNS(=O)(=O)c2ccc(Cl)cc2)c2cccnc2)CC1 (stereo not drawn),0,-100,0,0,0[10 µM],0
SMILES,IMPase inh,PNC inhibitor,HTT aggregate,NPSR antagonist,HTT cytoprotect,ALOX12 inhib
O=S(=O)(NCc1cn2ccccc2n1)c1cc(F)ccc1F,0,-100.0,0,0,0[10 µM],0
COC(=O)C1=C(C)N(C2CCCCC2)C(=O)/C1=C\c1cccs1,-,-,0,0,0,-
N#Cc1c(Sc2ncc(C(F)(F)F)cc2Cl)nsc1C/C=N\OCc1c(F)cccc1Cl,0,0,0,10µM,0,0
COCCN1C(=O)/C(=C/c2ccc(N3CCCC3)cc2C)SC1=S,-,-,0[9.22 µM],0,0[10 µM],-
CCC(CC)C1C(C#N)=C(N)Oc2n[nH]c(C)c21 (stereo not drawn),0,0,0,0,0,0
O=c1[nH]c2c(s1)C(c1cccnc1)C1C3CCC(C3)C1S2 (stereo not drawn),-,-,0[9.22 µM],0,0[10 µM],-
